Laboratory results reported in PubChem BioAssay (EPA / NIEHS).
The source made the active and inactive calls. The calls were made as follows: active = hit-call score of the fitted dose curve at least 0.9, where 1 is the maximum; inactive = score below 0.9.

Assays:
Conditions in all cases: mRNA level, 48 h; actives raise or lower the signal
[1] = read-out: Peroxisomal acyl-coenzyme A oxidase 1 (ACOX1) gene, ACOX1 (gene 51); assay: LTEA_HepaRG_ACOX1: Life Technologies and Expression Analysis (LTEA) Assay for Peroxisomal acyl-coenzyme A oxidase 1 (ACOX1) gene using HepaRG (AID 2283467)
Outline: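 HepaRG, 48 h chemical exposure, 8-pt half-log series from 100 uM top, 0.5% DMSO vehicle, duplicates. Readout: ACOX1 mRNA by Fluidigm qRT-PCR, housekeeping-normalized; bidirectional fit vs DMSO baseline.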

[2] = read-out: Alkaline Phosphatase, Placental (ALPP) gene, ALPP (gene 250); assay: LTEA_HepaRG_ALPP: Life Technologies and Expression Analysis (LTEA) Assay for Alkaline Phosphatase, Placental (ALPP) gene using HepaRG (AID 2283468);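 as to AC50: differentiated human HepaRG liver cells in serum-free induction medium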
Outline: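 Using human liver HepaRG cells, chemicals are tested in duplicate over 48 h at half-log concentrations topping at 100 uM; phenobarbital 1 mM serves as induction control. ALPP mRNA change by qRT-PCR, bidirectional fit against vehicle.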

[3] = read-out: Bcl-2 (BAD) gene, BAD (gene 572); assay: LTEA_HepaRG_BAD: Life Technologies and Expression Analysis (LTEA) Assay for Bcl-2 (BAD) gene using HepaRG (AID 2283469)
Outline: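 HepaRG, 48 h exposure, 8-pt half-log curve from 100 uM in 0.5% DMSO, duplicates. Readout: TaqMan qRT-PCR for BAD mRNA, housekeeping-normalised (ACTB/GAPDH/POLR2A); gain or loss fitted against DMSO baseline.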

[4] = read-out: Bcl-2 (BAX) gene, BAX (gene 581); assay: LTEA_HepaRG_BAX: Life Technologies and Expression Analysis (LTEA) Assay for Bcl-2 (BAX) gene using HepaRG (AID 2283470)
Outline: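 Cells were thawed, plated for 48 h, moved to serum-free induction medium and dosed for 48 h (highest concentration 100 uM, half-log steps, 0.5% DMSO). Total RNA was then analysed for BAX expression by qRT-PCR.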

[5] = read-out: adenosine kinase (ADK) gene, ADK (gene 132); assay: LTEA_HepaRG_ADK: Life Technologies and Expression Analysis (LTEA) Assay for adenosine kinase (ADK) gene using HepaRG (AID 2283471)
Outline: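 Differentiated HepaRG cells dosed 48 h in serum-free induction medium, 0.5% DMSO vehicle, eight half-log concentrations from 100 uM, in duplicate. ADK mRNA by TaqMan qRT-PCR normalised to ACTB, GAPDH, POLR2A; bidirectional fit versus DMSO.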

[6] = read-out: Alpha-fetoprotein (AFP) gene, AFP (gene 174); assay: LTEA_HepaRG_AFP: Life Technologies and Expression Analysis (LTEA) Assay for Alpha-fetoprotein (AFP) gene using HepaRG (AID 2283472)
Outline: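 Chemicals were tested on differentiated HepaRG cells for 48 hours at eight concentrations up to 100 uM, with 0.5% DMSO as vehicle. AFP expression was then quantified by qRT-PCR and analyzed for gain or loss relative to DMSO.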

[7] = read-out: BCL2L11 (gene 10018); assay: LTEA_HepaRG_BCL2L11: Life Technologies and Expression Analysis (LTEA) Assay for Bcl-2 (BCL2L11) gene using HepaRG (AID 2283473)
Outline: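 Human hepatic HepaRG cultures are treated 48 h with test chemicals (maximum 100 uM, 0.5% DMSO vehicle). Expression of BCL2L11 is measured by qRT-PCR against ACTB, GAPDH and POLR2A, with activity in either direction scored relative to vehicle.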

[8] = read-out: Apolipoprotein A-V (APOA5) gene, APOA5 (gene 116519); assay: LTEA_HepaRG_APOA5: Life Technologies and Expression Analysis (LTEA) Assay for Apolipoprotein A-V (APOA5) gene using HepaRG (AID 2283474)
Outline: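 Concentration-response of APOA5 expression in HepaRG: eight half-log doses to 100 uM, 48 h, qRT-PCR normalized to ACTB/GAPDH/POLR2A, bidirectional fitting with 0.5% DMSO as baseline.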

[9] = read-out: Apoptosis regulator Bcl-2 (Homo sapiens) (UniProt P10415); assay: LTEA_HepaRG_BCL2: Life Technologies and Expression Analysis (LTEA) Assay for Bcl-2 gene using HepaRG (AID 2283475)
Outline: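 Plated human HepaRG cells are exposed to test chemicals for 48 h across eight concentrations from 100 uM downward in half-log steps (0.5% DMSO). BCL2 expression is then measured by qRT-PCR with housekeeping normalisation and fitted bidirectionally against vehicle.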

[10] = read-out: Bcl-2 (BID) gene, BID (gene 637); assay: LTEA_HepaRG_BID: Life Technologies and Expression Analysis (LTEA) Assay for Bcl-2 (BID) gene using HepaRG (AID 2283476)
Outline: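 Cells are plated, cultured 48 h, switched to serum-free induction medium, then dosed 48 h (100 uM top, half-log steps, 0.5% DMSO). RNA is isolated and BID expression read by qRT-PCR.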

[11] = read-out: Caspase-3 (Homo sapiens) (UniProt P42574); assay: LTEA_HepaRG_CASP3: Life Technologies and Expression Analysis (LTEA) Assay for cysteine-aspartic acid protease (CASP3) using HepaRG (AID 2283477)
Outline: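 Transcript-level assay: CASP3 mRNA in human HepaRG after 48 h treatment, eight half-log concentrations from 100 uM in 0.5% DMSO, quantified by qRT-PCR.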

[12] = read-out: Cytochrome P450 (CYP1A2), CYP1A2 (gene 1544); assay: LTEA_HepaRG_CYP1A2: Life Technologies and Expression Analysis (LTEA) Assay for Cytochrome P450 (CYP1A2) using HepaRG (AID 2283479)
Outline: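 In duplicate wells, HepaRG cultures maintained in 0.5% DMSO were treated 48 h across an 8-point, half-log series topping at 100 uM; phenobarbital (1 mM) served as induction control. Expression was read by qRT-PCR.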

[13] = read-out: cysteine-aspartic acid protease (CASP8), CASP8 (gene 841); assay: LTEA_HepaRG_CASP8: Life Technologies and Expression Analysis (LTEA) Assay for cysteine-aspartic acid protease (CASP8) using HepaRG (AID 2283480)
Outline: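 qRT-PCR readout of CASP8 mRNA, normalized to three housekeeping genes, after 48 h chemical exposure of HepaRG cells; 8-point half-log series, top 100 uM, 0.5% DMSO vehicle. Bidirectional curve fitting against DMSO baseline.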

[14] = read-out: Cytochrome P450 (CYP2B6), CYP2B6 (gene 1555); assay: LTEA_HepaRG_CYP2B6: Life Technologies and Expression Analysis (LTEA) Assay for Cytochrome P450 (CYP2B6) using HepaRG (AID 2283481)
Outline: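 Human HepaRG, 48 h dosing, 0.5% DMSO vehicle, top dose 100 uM. CYP2B6 transcript by qRT-PCR, housekeeping-normalized, bidirectional curve fit.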

[15] = read-out: Cytochrome P450 2C19 (Homo sapiens) (UniProt P33261); assay: LTEA_HepaRG_CYP2C19: Life Technologies and Expression Analysis (LTEA) Assay for CYP2C19 using HepaRG (AID 2283482)
Outline: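 Endpoint: CYP2C19 mRNA change, bidirectional fit vs 0.5% DMSO. Cells: HepaRG, 48 h exposure, eight-point series topping at 100 uM. Quantitation: qRT-PCR normalized to ACTB, GAPDH, POLR2A.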

[16] = read-out: CYP2C9 (gene 1559); assay: LTEA_HepaRG_CYP2C9: Life Technologies and Expression Analysis (LTEA) Assay for CYP2C9 using HepaRG (AID 2283484)
Outline: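 HepaRG, 48 h dosing, 8-pt half-log series, top 100 uM, 0.5% DMSO vehicle. Read-out: CYP2C9 transcript by TaqMan qRT-PCR, housekeeping-normalized (ACTB/GAPDH/POLR2A). Gain or loss fitted vs DMSO baseline.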

[17] = read-out: CYP2E1 (gene 1571); assay: LTEA_HepaRG_CYP2E1: Life Technologies and Expression Analysis (LTEA) Assay for CYP2E1 using HepaRG (AID 2283485)
Outline: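 Readout is qRT-PCR of CYP2E1 mRNA, normalized to three housekeeping genes and fitted bidirectionally against 0.5% DMSO. HepaRG cells were dosed 48 h at eight concentrations, highest 100 uM with half-log dilutions.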

[18] = read-out: Cytochrome P450 (CYP24A1), CYP24A1 (gene 1591); assay: LTEA_HepaRG_CYP24A1: Life Technologies and Expression Analysis (LTEA) Assay for Cytochrome P450 (CYP24A1) using HepaRG (AID 2283478)
Outline: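 Gene expression of CYP24A1 by TaqMan qRT-PCR in HepaRG after 48 h treatment, highest concentration 100 uM; activity fitted in both directions relative to DMSO vehicle.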

[19] = read-out: ATP-citrate lyase (ACLY), ACLY (gene 47); assay: LTEA_HepaRG_ACLY: Life Technologies and Expression Analysis (LTEA) Assay for ATP-citrate lyase (ACLY) using HepaRG (AID 2283466)
Outline: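 qRT-PCR readout of ACLY transcript after 48 h chemical treatment of HepaRG cells; expression normalized to three housekeeping genes. Eight-point half-log series, highest 100 uM, 0.5% DMSO vehicle. Gain or loss fitted against DMSO baseline.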

[20] = read-out: CYP2C8 (gene 1558); assay: LTEA_HepaRG_CYP2C8: Life Technologies and Expression Analysis (LTEA) Assay for CYP2C8 using HepaRG (AID 2283483)
Outline: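 HepaRG (human liver line), 48 h chemical exposure, 8-pt half-log series from 100 uM, 0.5% DMSO vehicle. Readout: CYP2C8 transcript by qRT-PCR, housekeeping-normalized. Bidirectional fit vs DMSO baseline.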

Measured: AC50

Sequence of Apoptosis regulator Bcl-2 (Homo sapiens) (P10415 whole entry, looked up): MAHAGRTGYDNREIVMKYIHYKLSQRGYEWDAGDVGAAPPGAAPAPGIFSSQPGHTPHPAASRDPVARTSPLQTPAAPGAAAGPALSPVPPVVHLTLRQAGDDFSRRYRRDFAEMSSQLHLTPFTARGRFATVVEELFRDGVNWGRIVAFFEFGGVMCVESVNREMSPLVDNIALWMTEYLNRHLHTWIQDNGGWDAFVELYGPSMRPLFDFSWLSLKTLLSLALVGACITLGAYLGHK
Sequence of Cytochrome P450 2C19 (Homo sapiens) (P33261 whole entry, looked up): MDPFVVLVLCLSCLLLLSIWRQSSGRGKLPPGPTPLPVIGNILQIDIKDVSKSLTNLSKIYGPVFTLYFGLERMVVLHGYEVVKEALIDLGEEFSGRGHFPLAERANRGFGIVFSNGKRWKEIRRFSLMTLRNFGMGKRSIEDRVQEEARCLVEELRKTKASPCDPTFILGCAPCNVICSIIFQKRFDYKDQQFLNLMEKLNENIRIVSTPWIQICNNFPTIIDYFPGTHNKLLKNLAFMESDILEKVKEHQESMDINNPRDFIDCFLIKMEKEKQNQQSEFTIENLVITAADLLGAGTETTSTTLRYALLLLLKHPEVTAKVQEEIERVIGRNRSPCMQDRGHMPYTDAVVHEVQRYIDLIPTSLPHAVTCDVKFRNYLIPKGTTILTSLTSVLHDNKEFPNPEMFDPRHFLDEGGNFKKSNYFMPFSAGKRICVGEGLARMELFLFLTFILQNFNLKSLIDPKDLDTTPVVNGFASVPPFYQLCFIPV
Sequence of Caspase-3 (Homo sapiens) (P42574 whole entry, looked up): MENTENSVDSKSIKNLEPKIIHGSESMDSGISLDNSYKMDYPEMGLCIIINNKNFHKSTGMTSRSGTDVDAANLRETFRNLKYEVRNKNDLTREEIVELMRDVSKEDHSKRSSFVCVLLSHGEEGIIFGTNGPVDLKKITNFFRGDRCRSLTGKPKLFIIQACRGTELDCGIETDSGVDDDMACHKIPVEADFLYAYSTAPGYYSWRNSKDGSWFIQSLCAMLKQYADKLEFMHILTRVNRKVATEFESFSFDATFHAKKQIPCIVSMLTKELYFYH

O=C(Oc1ccc(Br)cc1)N1CCN2CCC1CC2
inactive: [1] | [2] | [3] | [4] | [5] | [6] | [7] | [8] | [9] | [10] | [11] | [13] | [16]
active: [12] 66.7 µM | [14] 6.42 µM | [15] 15.2 µM | [17] 63.8 µM

Oc1ccccc1Cl
inactive: [1] | [2] | [3] | [4] | [5] | [6] | [7] | [8] | [9] | [10] | [11] | [18] | [12] | [13] | [14] | [15] | [16] | [17]

c1ccc(C2CO2)cc1 (configuration not stated)
inactive: [19] | [2] | [3] | [5] | [6] | [7] | [8] | [9] | [10] | [11] | [12] | [13] | [14] | [15] | [20] | [16] | [17]

CC(C)(C)OOC(=O)c1ccccc1
inactive: [19] | [2] | [3] | [5] | [6] | [7] | [8] | [9] | [10] | [11] | [18] | [12] | [13] | [14] | [15] | [20] | [16] | [17]

ClC1=C(Cl)[C@]2(Cl)[C@H]3[C@H]([C@@H]4C=C[C@H]3C4)[C@@]1(Cl)C2(Cl)Cl
active: [6] 50 µM | [14] 2.2 µM | [15] 3.63 µM | [17] 23 µM
inactive: [19] | [2] | [3] | [4] | [5] | [7] | [8] | [9] | [10] | [11] | [12] | [13] | [16]

CC(C)(C)C(O)(CCc1ccc(Cl)cc1)Cn1cncn1 (configuration not stated)
active: [19] 6.24 µM | [2] 80.3 µM | [6] 62.2 µM | [8] 79.4 µM | [9] 79 µM | [12] 2.92 µM | [14] 91.4 µM | [15] 12.1 µM | [20] 11.4 µM | [16] 85.9 µM | [17] 50 µM
inactive: [3] | [5] | [7] | [10] | [11] | [18] | [13]

COc1cc(C=O)cc2c1[C@H](COC(N)=O)[C@]1(OC(C)=O)ON2C[C@H]2[C@@H]1N2C(C)=O
inactive: [2] | [4] | [9] | [10] | [11] | [17]
active: [1] 94.2 µM | [3] 89.3 µM | [5] 24.6 µM | [6] 0.95 µM | [7] 1.29 µM | [8] 0.316 µM | [13] 3.89 µM | [14] 73.4 µM | [15] 0.804 µM | [20] 0.5 µM | [16] 24.2 µM
